# Measured values published in PubChem BioAssay (Tox21).
# A number with no mark means an inactive call. Records with an inconclusive call do not appear. Where a call stands in place of a potency, no number is given. The source made the active and inactive calls. Unless noted, the call rests on the fitted dose curve; in most records, active means well fitted curve in the direction sought with a large enough effect in the repeat runs; inconclusive means weak or mixed curves; inactive means no such curve, though single readings can be large; an effect the other way counts as inactive or inconclusive.
# How the values were obtained:
# [1] = qHTS assay for small molecules that induce genotoxicity in human embryonic kidney cells expressing luciferase-tagged ATAD5 (AID 651632); further: nearly all actives have a fitted effect of over 15% in size
# Summary of the method: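 Quantitative HTS in HEK293T expressing luciferase-tagged ATAD5, whose levels rise upon DNA damage. Exposure ran 16 hr at 37C and 5% CO2, with luminescence read 30 min after Amplite addition at room temperature.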
# [2] = qHTS assay for small molecule agonists of the p53 signaling pathway - cell viability (AID 651633; calls by dose curve; further: nearly all actives have a fitted effect of over 30% in size; further: potency means the concentration at half of the fitted maximal effect)
# Summary of the method: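 p53RE-bla cells, seeded at 4,000 per well and rested 5 h at 37 C/5% CO2, received compounds in DMSO for 16 h at 37 C. CellTiter-Glo was then added, and luminescence was read after 30 min at room temperature to gauge cytotoxicity.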
# [3] = qHTS assay for small molecules that induce genotoxicity in human embryonic kidney cells expressing luciferase-tagged ATAD5 - cell viability (AID 651634; calls by dose curve; further: nearly all actives have a fitted effect of over 25% in size; further: potency means the concentration at half of the fitted maximal effect)
# Summary of the method: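 After 15.5 hr incubation with compound at 37C, 5% CO2, HEK293T ATAD5-luciferase cells received CellTiter-Fluor reagent; fluorescence intensity was quantified following 30 min at 37C.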
# [4] = qHTS assay for small molecule disruptors of the mitochondrial membrane potential - cell viability (AID 720634; calls by dose curve; further: nearly all actives have a fitted effect of over 20% in size; further: potency means the concentration at half of the fitted maximal effect)
# Summary of the method: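 ATP-based luminescent viability readout (CellTiter-Glo, 30 min, room temperature) in HepG2 cells multiplexed with the m-MPI membrane potential dye; compound exposure lasted 1 hr at 37 C.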
# [5] = qHTS assay to test for compound auto fluorescence at 590 nm (red) in HepG2 cells (AID 720674)
# Summary of the method: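 Rose Bengal sodium served as the red fluorophore standard. HepG2 monolayers (overnight attachment, MEM with 10% FBS) were exposed to test compounds for 1 hr at 37 C and read at Ex 540/Em 590 nm.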
# [6] = qHTS assay to test for compound auto fluorescence at 535 nm (green) in HepG2 cells (AID 720675)
# [7] = qHTS assay to test for compound auto fluorescence at 460 nm (blue) in HEK293 cells (AID 720678)
# Summary of the method: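 After cell attachment (4-5 hr, 37C), compounds were pinned onto HEK293 monolayers in 10% dialyzed FBS medium. The blue channel (405/460 nm) was read following overnight culture. Equivalency was calculated against triamterene.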
# [8] = qHTS assay to test for compound auto fluorescence at 590 nm (red) in HEK293 cells (AID 720679)
# Summary of the method: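 Plates of HEK293 cells (10% dialyzed FBS) are treated with 23 nL compound or DMSO vehicle after a 4-5 hr attachment period, incubated overnight at 37C, and read for red fluorescence at 540/590nm.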
# [9] = qHTS assay to test for compound auto fluorescence at 460 nm (blue) in HEK293 cell free culture (AID 720681)
# Summary of the method: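 Test compounds were pinned into cell-free culture medium (DMEM with 10% FBS) and fluorescence was read directly at Ex/Em 405/460 nm. Signals were expressed as fluorescence equivalents of triamterene, with DMSO vehicle as control.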
# [10] = qHTS assay to test for compound auto fluorescence at 535 nm (green) in HEK293 cell free culture (AID 720682)
# Summary of the method: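 Steps: dispense DMEM/10% FBS into empty wells; pin in compound or DMSO; measure fluorescence at 485/535 nm. Values are fluorescein equivalents.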
# [11] = qHTS assay to test for compound auto fluorescence at 590 nm (red) in HEK293 cell free culture (AID 720683)
# Summary of the method: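 Tox21 10K library compounds were pinned into cell-free DMEM with 10% FBS and fluorescence was read at excitation 540 nm. Activity is expressed as Rose Bengal sodium equivalency.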
# [12] = qHTS assay to test for compound auto fluorescence at 590 nm (red) in HepG2 cell free culture (AID 720684)
# Summary of the method: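 Ex 540 / Em 590 nm read of compound in cell-free MEM (10% FBS). Rose Bengal sodium reference.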
# [13] = qHTS assay to test for compound auto fluorescence at 460 nm (blue) in HepG2 cell free culture (AID 720685)
# Summary of the method: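 Cell-free plates of MEM plus 10% FBS received 23 nL compound or DMSO vehicle; blue-channel (405/460 nm) intensity scored against triamterene as reference fluorophore.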
# [14] = qHTS assay to test for compound auto fluorescence at 535 nm (green) in HepG2 cell free culture (AID 720686)
# [15] = qHTS assay to test for compound auto fluorescence at 460 nm (blue) in HepG2 cells (AID 720687)
# Summary of the method: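 Cells (2,000/well in MEM with 10% FBS) attached overnight at 37 C, then were exposed to compound or DMSO for 1 hr at 37 C, 5% CO2. Fluorescence read at Ex/Em 405/460 nm, expressed as triamterene-equivalent signal.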
# [16] = biological target: Glucocorticoid receptor (Homo sapiens) (UniProt P04150); experiment: qHTS assay to identify small molecule agonists of the glucocorticoid receptor (GR) signaling pathway (AID 720691; active means well fitted activation curve with a large enough effect in the signal ratio in the repeat runs, not every such curve was filed as active; the % refers to the signal ratio); conditions: GR-bla HeLa, beta-lactamase reporter ratio, 18 h; activation: at 62.4 µM (top of the series)
# Sequence of Glucocorticoid receptor (Homo sapiens) (P04150 whole entry, looked up): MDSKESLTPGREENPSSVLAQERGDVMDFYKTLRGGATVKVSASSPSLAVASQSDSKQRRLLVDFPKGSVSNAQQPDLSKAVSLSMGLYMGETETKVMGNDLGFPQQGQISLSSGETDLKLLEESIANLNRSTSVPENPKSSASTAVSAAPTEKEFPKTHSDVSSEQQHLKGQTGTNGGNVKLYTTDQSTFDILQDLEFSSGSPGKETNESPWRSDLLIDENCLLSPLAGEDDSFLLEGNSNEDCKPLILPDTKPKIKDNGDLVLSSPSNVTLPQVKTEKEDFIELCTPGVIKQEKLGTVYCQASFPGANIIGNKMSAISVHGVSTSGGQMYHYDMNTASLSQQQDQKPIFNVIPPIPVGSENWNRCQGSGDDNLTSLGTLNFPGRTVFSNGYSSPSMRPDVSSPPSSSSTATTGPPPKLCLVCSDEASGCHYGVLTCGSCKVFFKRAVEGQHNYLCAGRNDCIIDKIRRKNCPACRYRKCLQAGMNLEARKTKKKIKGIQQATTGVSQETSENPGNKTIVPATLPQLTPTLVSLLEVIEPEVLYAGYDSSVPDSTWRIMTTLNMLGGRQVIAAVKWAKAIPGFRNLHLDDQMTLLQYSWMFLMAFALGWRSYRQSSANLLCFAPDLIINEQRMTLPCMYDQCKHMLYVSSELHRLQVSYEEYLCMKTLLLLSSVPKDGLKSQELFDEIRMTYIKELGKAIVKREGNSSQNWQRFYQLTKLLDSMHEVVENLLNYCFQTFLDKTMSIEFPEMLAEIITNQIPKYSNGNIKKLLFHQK
# Summary of the method: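 Cells: GR-bla HeLa, endogenous GR with stably integrated GRE-beta-lactamase reporter. Treatment 18 h, 37 C, compounds delivered in DMSO. Detection via LiveBLAzer B/G FRET substrate, 2 h RT, fluorescence intensity.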
# [17] = biological target: Glucocorticoid receptor (Homo sapiens) (UniProt P04150); experiment: qHTS assay to identify small molecule antagonists of the glucocorticoid receptor (GR) signaling pathway (AID 720692; active means well fitted inhibition curve with a large enough effect in the signal ratio in the repeat runs, not every such curve was filed as active; the % refers to the signal ratio)
# Summary of the method: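 Quantitative HTS in antagonist format: HeLa cells expressing endogenous GR and a stably integrated GRE-bla reporter, stimulated with 5 nM dexamethasone (final) alongside test compounds for 18 h.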
# [18] = qHTS assay for small molecule disruptors of the mitochondrial membrane potential (AID 720635); further: potency means the concentration at half of the fitted maximal effect
# Summary of the method: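 HepG2 cells (2,000/well) attached overnight at 37C, then took compound for 1 hr at 37C, 5% CO2. Mito-MPS dye was added for 30 min; fluorescence was read at 490/535 nm (monomers) and 540/590 nm (aggregates).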
# [19] = qHTS assay to test for compound auto fluorescence at 535 nm (green) in HEK293 cells (AID 720680)
smiles,measurement,setting,value
Cc1c(C)n(Cc2ccccc2)c2ccc(C(=O)OCCN(C)C)cc12,Potency,[1],inactive
same,Potency,[2],inactive
same,Potency,[3],inactive
same,Potency,[4],inactive
same,Potency,[5],inactive
same,Potency,[6],inactive
same,Potency,[7],inactive
same,Potency,[8],inactive
same,Potency,[9],inactive
same,Potency,[10],inactive
same,Potency,[11],inactive
same,Potency,[12],inactive
same,Potency,[13],inactive
same,Potency,[14],inactive
same,Potency,[15],inactive
same,Potency,[16],inactive
CNC(=S)NN,Potency,[1],inactive
same,Potency,[2],inactive
same,Potency,[3],inactive
same,Potency,[4],inactive
same,Potency,[5],inactive
same,Potency,[6],inactive
same,Potency,[7],inactive
same,Potency,[8],inactive
same,Potency,[11],inactive
same,Potency,[12],inactive
same,Potency,[13],inactive
same,Potency,[14],inactive
same,Potency,[15],inactive
same,Potency,[16],inactive
same,Potency,[17],inactive
CCOC(=O)[C@@](C)(N)Cc1ccc(O)c(O)c1,Potency,[1],inactive
same,Potency,[2],inactive
same,Potency,[3],inactive
same,Potency,[4],inactive
same,Potency,[18],inactive
same,"fluorescence, relative to Rose Bengal",[5],-0.208% [at 18.6 µM]
same,"fluorescence, % of fluorescein control",[6],-0.17% [at 18.6 µM]
same,"fluorescence, % of triamterene",[7],0.197% [at 18.6 µM]
same,"fluorescence, % of fluorescent control",[8],0.559% [at 18.6 µM]
same,"fluorescence, % of fluorescein",[19],-0.0378% [at 18.6 µM]
same,"fluorescence, % of fluorescent control",[9],0.186% [at 18.6 µM]
same,activity change,[10],"-0.0329% [at 18.6 µM, stronger effect = higher value]"
same,"fluorescence, % of fluorescent control",[11],0.256% [at 18.6 µM]
same,"fluorescence, % of Rose Bengal",[12],0.0263% [at 18.6 µM]
same,"fluorescence, % of fluorescent control",[13],0.193% [at 18.6 µM]
same,"fluorescence, % of fluorescein control",[14],-0.0478% [at 18.6 µM]
same,"fluorescence, % of fluorescent control",[15],0.0997% [at 18.6 µM]
same,Potency,[16],inactive
same,Potency,[17],inactive
Cc1oc(-c2ccccc2)nc1CCOc1ccc(C[C@H](Nc2ccccc2C(=O)c2ccccc2)C(=O)O)cc1,Potency,[1],inactive
same,Potency,[2],21.7 µM (active)
same,Potency,[3],54.5 µM (active)
same,Potency,[18],61.1 µM (active)
same,Potency,[5],inactive
same,Potency,[6],inactive
same,Potency,[8],inactive
same,Potency,[19],inactive
same,Potency,[9],inactive
same,Potency,[10],inactive
same,Potency,[11],inactive
same,Potency,[12],inactive
same,Potency,[13],inactive
same,Potency,[14],inactive
same,Potency,[15],inactive
O=C1c2c(O)ccc([N+](=O)[O-])c2C(=O)c2c([N+](=O)[O-])ccc(O)c21,Potency,[1],inactive
same,Potency,[2],8.56 µM (active)
same,Potency,[3],9.6 µM (active)
same,Potency,[4],30.4 µM (active)
same,Potency,[18],0.054 µM (active)
same,Potency,[5],inactive
same,Potency,[6],inactive
same,Potency,[8],inactive
same,Potency,[10],inactive
same,Potency,[11],inactive
same,Potency,[12],inactive
same,Potency,[13],inactive
same,Potency,[14],inactive
same,Potency,[15],inactive
COCC(=O)O[C@]1(CCN(C)CCCc2nc3ccccc3[nH]2)CCc2cc(F)ccc2[C@@H]1C(C)C,Potency,[1],inactive
same,Potency,[2],11.9 µM (active)
same,Potency,[3],10.6 µM (active)
same,Potency,[4],26.6 µM (active)
same,Potency,[18],3.35 µM (active)
same,Potency,[5],inactive
same,Potency,[7],inactive
same,Potency,[8],inactive
same,Potency,[19],inactive
same,Potency,[10],inactive
same,Potency,[11],inactive
same,Potency,[12],inactive
same,Potency,[13],inactive
same,Potency,[14],inactive
same,Potency,[15],inactive
NCCCCCCNCCCCCCN,Potency,[1],inactive
same,Potency,[2],inactive
same,Potency,[3],inactive
same,Potency,[4],inactive
same,Potency,[18],inactive
same,Potency,[5],inactive
same,Potency,[6],inactive
same,Potency,[8],inactive
same,Potency,[19],inactive
same,Potency,[9],inactive
same,Potency,[11],inactive
same,Potency,[12],inactive
same,Potency,[13],inactive
same,Potency,[14],inactive
same,Potency,[15],inactive
same,Potency,[16],inactive
same,Potency,[17],inactive
